Measured values: PubChem BioAssay AID1159580 (chemical genetic matrix, 2015)
Values joined by “and” are separate entries in the source; they are usually repeats but may differ in a detail not shown here. Equal values may be shown once. Hit rate of the full screen: of about 5,500 compounds, about 2,000 (36%) were called active. Roughly 18% stayed inconclusive and do not appear here. No stated cut-off is given here; in the data, active means normalized growth mostly below about 0.91 (no sharp cut-off); inconclusive means no clear call, values can overlap the other calls; inactive means mostly above about 0.92. Some of the results follow.

Experiment: chemical genetic growth profiling, strain panel (AID 1159580);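 further: tested at 20 µM; growth read once vehicle control cultures reached saturation at 30 °C; 1 = growth at the plate median or of vehicle wells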
Conditions: growth OD

Measured: normalized growth

CCC1(C)CC(=O)NC1=O (stereo unspecified)
inactive: S. cerevisiae deletion strains, locus YJR075W, strain HOC1, stronger effect = lower value 1.01 | S. cerevisiae deletion strains, locus YKL009W, strain mrt4, stronger effect = lower value 1.03 | S. cerevisiae deletion strains, locus YKL068W, stronger effect = lower value 1.01 | S. cerevisiae deletion strains, locus YKL085W, strain MDH1 (second series), stronger effect = lower value 1.01 | S. cerevisiae deletion strains, locus YKL085W, strain MDH1, stronger effect = lower value 1.01 | S. cerevisiae deletion strains, locus YKL160W, strain elf1, stronger effect = lower value 0.992 | S. cerevisiae deletion strains, locus YKL190W, strain CNB1, stronger effect = lower value 1.02 | S. cerevisiae deletion strains, locus YKR001C, strain vps1, stronger effect = lower value 1.01 | S. cerevisiae deletion strains, locus YKR026C, strain gcn3, stronger effect = lower value 0.979 | S. cerevisiae deletion strains, locus YKR091W, strain srl3, stronger effect = lower value 0.972 | S. cerevisiae deletion strains, locus YLL001W, strain dnm1, stronger effect = lower value 0.967 | S. cerevisiae deletion strains, locus YLL026W, stronger effect = lower value 0.98 | S. cerevisiae deletion strains, locus YLL041C, strain sdh2, stronger effect = lower value 0.995 | S. cerevisiae deletion strains, locus YLR027C, strain aat2, stronger effect = lower value 0.975 | S. cerevisiae deletion strains, locus YLR039C, strain RIC1, stronger effect = lower value 1.03 | S. cerevisiae deletion strains, locus YLR058C, strain SHM2, stronger effect = lower value 1.02 | S. cerevisiae deletion strains, locus YLR102C, strain apc9, stronger effect = lower value 1.01 | S. cerevisiae deletion strains, locus YLR113W, strain HOG1, stronger effect = lower value 0.966 | S. cerevisiae deletion strains, locus YLR221C, strain rsa3, stronger effect = lower value 0.987 | S. cerevisiae deletion strains, locus YLR258W, strain gsy2, stronger effect = lower value 0.968 | S. cerevisiae deletion strains, locus YLR262C, strain YPT6 (second series), stronger effect = lower value 0.977 | S. cerevisiae deletion strains, locus YLR262C, strain YPT6, stronger effect = lower value 1.04 | S. cerevisiae deletion strains, locus YLR268W, strain sec22, stronger effect = lower value 1.02 | S. cerevisiae deletion strains, locus YLR320W, strain mms22, stronger effect = lower value 0.978 | S. cerevisiae deletion strains, locus YLR330W, strain CHS5, stronger effect = lower value 1.01 | S. cerevisiae deletion strains, locus YLR342W, strain FKS1 (second series), stronger effect = lower value 1.02 | S. cerevisiae deletion strains, locus YLR342W, strain FKS1, stronger effect = lower value 0.988 | S. cerevisiae deletion strains, locus YLR357W, strain rsc2, stronger effect = lower value 0.965 | S. cerevisiae deletion strains, locus YLR370C, strain arc18, stronger effect = lower value 0.981 | S. cerevisiae deletion strains, locus YLR371W, strain rom2, stronger effect = lower value 1.02 | S. cerevisiae deletion strains, locus YLR384C, strain iki3, stronger effect = lower value 0.969 | S. cerevisiae deletion strains, locus YLR418C, strain cdc73, stronger effect = lower value 1.02 | S. cerevisiae deletion strains, locus YML016C, strain PPZ1, stronger effect = lower value 1.01 | S. cerevisiae deletion strains, locus YML032C, strain rad52, stronger effect = lower value 1.01 | S. cerevisiae deletion strains, locus YML120C, strain ndi1, stronger effect = lower value 0.977 | S. cerevisiae deletion strains, locus YML124C, strain tub3, stronger effect = lower value 1.02 | S. cerevisiae deletion strains, locus YMR058W, strain fet3, stronger effect = lower value 0.969 | S. cerevisiae deletion strains, locus YMR078C, strain ctf18, stronger effect = lower value 1.02 | S. cerevisiae deletion strains, locus YMR125W, strain sto1, stronger effect = lower value 0.97 | S. cerevisiae deletion strains, locus YMR129W, stronger effect = lower value 0.979 | S. cerevisiae deletion strains, locus YMR205C, strain PFK2, stronger effect = lower value 0.992 | S. cerevisiae deletion strains, locus YMR223W, strain ubp8, stronger effect = lower value 1.02 | S. cerevisiae deletion strains, locus YMR231W, strain pep5, stronger effect = lower value 0.983 | S. cerevisiae deletion strains, locus YMR263W, strain SAP30, stronger effect = lower value 1.01 | S. cerevisiae deletion strains, locus YMR307W, strain GAS1, stronger effect = lower value 1.04 | S. cerevisiae deletion strains, locus YNL067W, strain RPL9B, stronger effect = lower value 1.01 | S. cerevisiae deletion strains, locus YNL071W, strain lat1, stronger effect = lower value 0.96 | S. cerevisiae deletion strains, locus YNL128W, strain TEP1, stronger effect = lower value 1.04 | S. cerevisiae deletion strains, locus YNL153C, strain GIM3, stronger effect = lower value 1.01 | S. cerevisiae deletion strains, locus YNL175C, strain NOP13, stronger effect = lower value 0.993 | S. cerevisiae deletion strains, locus YNL183C, strain NPR1, stronger effect = lower value 0.906 | S. cerevisiae deletion strains, locus YNL197C, strain WHI3, stronger effect = lower value 0.999 | S. cerevisiae deletion strains, locus YNL209W, strain ssb2, stronger effect = lower value 0.969 | S. cerevisiae deletion strains, locus YNL224C, strain SQS1, stronger effect = lower value 0.975 | S. cerevisiae deletion strains, locus YNL233W, strain BNI4, stronger effect = lower value 1 | S. cerevisiae deletion strains, locus YNL248C, strain rpa49, stronger effect = lower value 0.993 | S. cerevisiae deletion strains, locus YNL250W, strain rad50, stronger effect = lower value 1.01 | S. cerevisiae deletion strains, locus YNL271C, strain bni1, stronger effect = lower value 1.03 | S. cerevisiae deletion strains, locus YNL298W, strain CLA4, stronger effect = lower value 1.02 | S. cerevisiae deletion strains, locus YNL307C, strain MCK1, stronger effect = lower value 1.02 | S. cerevisiae deletion strains, locus YNL322C, strain KRE1 (second series), stronger effect = lower value 0.982 | S. cerevisiae deletion strains, locus YNL322C, strain KRE1, stronger effect = lower value 1.01 and 1.02 | S. cerevisiae deletion strains, locus YNR049C, strain mso1, stronger effect = lower value 0.969 | S. cerevisiae deletion strains, locus YNR052C, strain pop2, stronger effect = lower value 1.02 | S. cerevisiae deletion strains, locus YOL006C, strain TOP1, stronger effect = lower value 0.992 | S. cerevisiae deletion strains, locus YOL012C, strain htz1 0.885 | S. cerevisiae deletion strains, locus YOL147C, strain pex11, stronger effect = lower value 1.01 | S. cerevisiae deletion strains, locus YOR001W, strain rrp6, stronger effect = lower value 0.98 | S. cerevisiae deletion strains, locus YOR061W, strain CKA2, stronger effect = lower value 1.01 | S. cerevisiae deletion strains, locus YOR069W, strain VPS5, stronger effect = lower value 1.01 | S. cerevisiae deletion strains, locus YOR070C, strain gyp1, stronger effect = lower value 1.01 | S. cerevisiae deletion strains, locus YOR080W, strain dia2, stronger effect = lower value 0.976 | S. cerevisiae deletion strains, locus YOR083W, strain WHI5 (second series), stronger effect = lower value 1 | S. cerevisiae deletion strains, locus YOR083W, strain WHI5, stronger effect = lower value 0.976 | S. cerevisiae deletion strains, locus YOR106W, strain vam3, stronger effect = lower value 0.959 | S. cerevisiae deletion strains, locus YOR136W, strain idh2, stronger effect = lower value 1.02 | S. cerevisiae deletion strains, locus YOR144C, strain elg1, stronger effect = lower value 1.01 | S. cerevisiae deletion strains, locus YOR184W, strain ser1, stronger effect = lower value 1.01 | S. cerevisiae deletion strains, locus YOR231W, strain MKK1, stronger effect = lower value 0.977 | S. cerevisiae deletion strains, locus YOR265W, strain rbl2, stronger effect = lower value 0.978 | S. cerevisiae deletion strains, locus YOR270C, strain vph1, stronger effect = lower value 0.984 | S. cerevisiae deletion strains, locus YOR290C, strain snf2, stronger effect = lower value 0.963 | S. cerevisiae deletion strains, locus YOR316C, strain cot1, stronger effect = lower value 1.02 | S. cerevisiae deletion strains, locus YPL051W, strain arl3, stronger effect = lower value 0.987 | S. cerevisiae deletion strains, locus YPL055C, strain LGE1, stronger effect = lower value 0.988 and 1.06 | S. cerevisiae deletion strains, locus YPL078C, strain atp4, stronger effect = lower value 0.97 | S. cerevisiae deletion strains, locus YPL106C, strain sse1, stronger effect = lower value 1.01 | S. cerevisiae deletion strains, locus YPL240C, strain hsp82, stronger effect = lower value 0.973 | S. cerevisiae deletion strains, locus YPL241C, strain CIN2, stronger effect = lower value 1.01 | S. cerevisiae deletion strains, locus YPL256C, strain CLN2, stronger effect = lower value 0.956 | S. cerevisiae deletion strains, locus YPR119W, strain clb2, stronger effect = lower value 1.01 | S. cerevisiae deletion strains, locus YPR141C, strain kar3, stronger effect = lower value 1.02 | S. cerevisiae deletion strains, locus YPR163C, strain tif3, stronger effect = lower value 1.02 | S. cerevisiae deletion strains, locus YPR167C, strain met16, stronger effect = lower value 1.02 | S. cerevisiae deletion strains, strain wtn01, stronger effect = lower value 1.02 | S. cerevisiae strains, strain wild type, stronger effect = lower value 1.01
